Source: PubChem BioAssay AID602250 (The Scripps Research Institute Molecular Screening Center, 2012)
The campaign covered roughly 360,000 compounds. About 2,200 (0.61%) were called active. The list comes from a sample in which actives are over-represented; it also holds similar structures and randomly drawn compounds. Unmarked numbers belong to inactive results.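 The calls were made as follows: active = inhibition above a per-plate cutoff, the plate's mean sample inhibition plus 3 SD (cut at about 24% in these data); inactive = the rest.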

Experiment: calcium signal blockers in parental CHO-K1 cells – cell-based, Fluo-8 calcium fluorescence, full deck, 1536-well, counter-screen for M1 antagonist project, primary screen (AID 602250);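 also: 0% = DMSO plus EC80 ATP and 100% = DMSO alone without ATP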
Details: ATP-induced calcium, Fluo-8 fluorescence, at 3 µM, stronger effect = higher value

SMILES | inhibition
O=C(NCCN=C1NS(=O)(=O)c2ccccc21)c1ccc(S(=O)(=O)N2CCOCC2)cc1 | 2.91%
CCSc1nc(C)c(CCOc2cccc(C)c2)c(=O)[nH]1 | 11.1%
COc1c(O)cc2oc(-c3ccc(O)c(O)c3)cc(=O)c2c1O | 24.9% (active)
CCOC(=O)C1=CC[C@@H](c2ccccc2)N(S(=O)(=O)c2ccc(C)cc2)[C@H]1c1cccc(OC)c1 | 8.14%
CCCc1nc2ccccc2c(C(=O)OCc2nnc(-c3cc(OC)c(OC)c(OC)c3)o2)c1CC | 1.5%
CCOc1ccc(C(=O)NCC(=O)N2CCN(c3ccc(C(F)(F)F)cn3)CC2)cc1 | 31.8% (active)
CCCNC(=O)c1cc2c(c(-c3cccc(-c4ccc(C#N)cc4)c3)n1)[C@@H](CCO)N(C(=O)CC)C2 | 25.5% (active)
CCCN(CC1COc2ccccc2O1)C(=S)Nc1ccc(C)cc1 (stereo not given) | -5.53%
COc1ccccc1C(=O)NC(CCSC)C(=O)N1CCN(C/C=C/c2ccccc2)CC1 (stereo not given) | -0.28%
CCCCN1C(=O)C(=O)N(CC(=O)Nc2cccc(C(C)=O)c2)C1=O | 10.5%
Cc1cccn2c(=O)c3cc(C#N)c(=O)n(CCCN4CCOCC4)c3nc12 | 25.6% (active)
Cc1cc(OC(C)C(=O)Nc2ccc(S(=O)(=O)Nc3onc(C)c3C)cc2)cc(C)c1Cl (stereo not given) | 8.91%
CCc1ccc(/C=N/NC(=O)c2ccc(OC3CCCC3)cc2)s1 | 3.77%
COc1ccc(S(=O)(=O)N2CCCCC2)cc1NC(=O)COc1ccccc1 | -8.54%
CCCCn1nnnc1C(c1cccc(OC)c1OC)N1CCN(C/C=C/c2ccccc2)CC1 (stereo not given) | -19.7%
CC(=O)Nc1cccc(NC(=O)c2c(-c3ccccc3)noc2C)c1 | 26.9% (active)
O=C(Cn1nc(C(F)(F)F)c2c1CCC2)NCc1ccc(F)cc1 | 25% (active)
COc1ccc(CNC(=O)COC(=O)C(CCSC)N2C(=O)c3ccccc3C2=O)cc1 (stereo not given) | -6.61%
O=C1OC(Cc2ccccc2)C(c2ccccc2)C1=O (stereo not given) | -2.69%
O=C(CCc1nnc(Cc2ccc3c(c2)OCO3)o1)NCCc1ccccc1Cl | -0.82%
COc1ccc(C(C#N)Nc2ccccc2C)cc1 (stereo not given) | -8.31%
CCN(CC(=O)NCc1cccs1)C(=O)/C=C/c1ccc(C)cc1 | -10.9%
O=C(C1CCCN(S(=O)(=O)c2ccccc2)C1)N1CCN(c2ccc(F)cc2)CC1 (stereo not given) | -2.45%
COc1cc(OC)cc(-c2nnc(SCC(=O)Nc3ccc(C(=O)O)cc3)s2)c1 | -8.28%

SMILES | inhibition
C#Cc1ccc([C@@H]2C=C(C(=O)O)O[C@H](OCCCCO)C2)cc1 | -9.51%
N#CCCN(C(=O)Nc1ccc(Cl)c(Cl)c1)C1CCCCC1 | 5.09%
Cc1ccc(NC(=O)c2sccc2C)cc1[N+](=O)[O-] | -7.01%
CC(C)(C)NC(=O)Cn1nnc(-c2ccccc2Cl)n1 | -23%
COc1ccc(CC(=O)Nc2nc(-c3ccc(F)c(F)c3)cs2)cc1OC | 32.9% (active)
Cc1ccc(NC(=O)c2oc(=O)c3ccccc3c2-c2ccccc2)c(C)c1 | -9.65%
CCCCN(C)C(=O)c1ccc2c(c1)N(CC)C(=O)c1ccccc1S2(=O)=O | 18%
C[C@H](NC(=O)[C@@H]1CCCN1C(=O)[C@@H]1CCCN1C(=O)c1ccccc1)c1ccccc1 | -24.1%
Cc1cc(C)n(CC(=O)Nc2ccc([N+](=O)[O-])cc2)n1 | -4.31%
FC(F)(F)COc1nc(N2CCCCC2)nc(N2CCNCC2)n1 | -9.46%
Cc1cc(NC(=O)Cn2nc(C(F)(F)F)c3c2CCCC3)no1 | -9.16%
O=C(c1ccccc1F)N(Cc1ccccc1)Cc1ccccc1 | -7.64%
CCOC(=O)[C@H]1[C@H]2COc3ccc(Br)cc3[C@@H]2N2C(=O)CN(C)C(=O)[C@@]12C | -3.65%
O=C(Cc1ccc(Cl)cc1)NC(=S)Nc1ccccc1O | 31.4% (active)
Cc1ccc(NC(=O)[C@H](Cc2ccccc2)NC(=O)C2CCNCC2)cc1 | -21.4%
Cc1ccnc(SC2CC(=O)N(c3ccccc3)C2=O)n1 (stereo not given) | 16.3%
Cc1cccc(C)c1Nc1nnc(SCC(=O)NCCCN2CCCC2=O)s1 | -7.35%
Cc1cccn2c(=O)c3cc(C#N)c(=NC(=O)c4cccnc4)n(CC4CCCO4)c3nc12 (stereo not given) | 20.6%
COc1ccc(N2CCN(C(=S)Nc3ccc(S(N)(=O)=O)cc3)CC2)cc1 | -21.9%
COc1ccc(OC)c(C2C3=C(N=c4s/c(=C\c5cccc(O)c5)c(=O)n42)c2ccccc2CC3)c1 (stereo not given) | -5.43%
O=C(C1CCN(S(=O)(=O)c2cccs2)CC1)N1CCCCCC1 | -13.2%
CCOC(=O)c1c(NC(=O)C2CC=CCC2C(=O)O)sc(C)c1CC (stereo not given) | -0.11%
Cc1cccc(NC(=O)c2ccc3nsnc3c2)c1C | -0.08%
CCC(=O)N1c2ccc(S(=O)(=O)NCc3ccco3)cc2CC1C (stereo not given) | -18.4%

SMILES | inhibition
Cc1nc(SCC(=O)NC2CCCC2)[nH]c(=O)c1C | -8.77%
Cc1cccc(CSc2nc3c(c(=O)n2C)SCC3)c1 | 27.6% (active)
O=C1c2cccc3c([N+](=O)[O-])ccc(c23)C(=O)N1CC1CCCO1 (stereo not given) | 24.2% (active)
CCC(CC)C(=O)Nc1cc(C(=O)OC)cc(C(=O)OC)c1 | -1.71%
Cc1cc(=O)n2nc(N3CCCC(C(=O)NCc4cccc(Cl)c4)C3)sc2n1 (stereo not given) | -13.5%
Cc1ccc(C(=O)Nc2ccn(C)n2)cc1 | -13.4%
CCc1c(SCCC(=O)O)nc2ccccc2c1C | -13.8%
CN1CCN(Cc2nc3cc(NC(=O)COc4ccc([N+](=O)[O-])cc4)ccc3n2C)CC1 | -3.48%
O=C1CN(C(=O)COC(=O)c2cnc(Cl)c(Cl)c2)c2ccccc2N1 | -25%
COc1ccc(C(=O)COC(=O)Cn2cnc3c2c(=O)n(C)c(=O)n3C)c(OC)c1 | -0.99%
CCNC(=S)NNC(=O)Cc1ccccc1 | 32.5% (active)
CCCSc1ncccc1C(=O)O | -2.1%
CC(=O)c1cccc(NC(=O)[C@@H](NC(N)=O)C(C)C)c1 | -2.68%
O=S(=O)(NC1CCCCC1N1CCC(O)CC1)c1ccc(Cl)cc1 (stereo not given) | -4.04%
O=C(COC(=O)C1(c2ccc(F)cc2)CCCC1)N1CCNC1=O | -20.1%
CCn1ccnc1CN(C)C(=O)c1cc(COc2ccc(Cl)cc2OC)on1 | -6.33%
CCC(Cc1ccccc1)NC(=O)C1CCCCC1 (stereo not given) | 27.9% (active)
CCN1N=C(c2ccccc2)CCC1=O | -1.49%
CN1OC[C@@H]2CN(C(=O)C(C)(C)C)[C@H](c3ccc(-n4ccnc4)cc3)C[C@@H]21 | 28.2% (active)
CCN(CC(=O)Nc1cc(Cl)ccc1C)C(=O)CN1C(=O)NC2(CCCC2)C1=O | -4.87%
Cc1cc(NC(=O)CCS(=O)(=O)c2ccc(F)cc2)no1 | -0.17%
COc1ccc(CC(=O)NC2CCSc3ccccc32)cc1OC (stereo not given) | -0.56%
CC(C)OCCCNc1ncnc2c1[nH]c1ccc(F)cc12 | 26.5% (active)
CSc1nccc(NC(=O)c2ccc(C(C)(C)C)cc2)n1 | 24.6% (active)

SMILES | inhibition
O=C1CC(c2ccccc2)=NN1c1ccc([N+](=O)[O-])cc1 | 26.7% (active)
CC(=O)Nc1ccc(S(=O)(=O)N2CCN(S(=O)(=O)c3cccs3)CC2)cc1 | 6.03%
O=C(COC(=O)c1ccc(F)cc1)NCC1COc2ccccc2O1 (stereo not given) | -5.85%
O=C(NCCN1CCOCC1)[C@H](Cc1ccccc1)N1C(=O)c2ccccc2C1=O | -4.92%
CN1OC[C@@H]2CN(C(=O)c3cccnc3)[C@H](c3ccc(N4CCCCC4)cc3)C[C@@H]21 | 8.63%
COc1ccc(NS(=O)(=O)c2ccc(N3CCN(CCO)CC3)c([N+](=O)[O-])c2)cc1 | 4.94%
CCNC(=O)c1cccc(NC(=O)C2CC(=O)N(CCc3ccccc3)C2)c1 (stereo not given) | -8.93%
CN(Cc1ccccc1F)C(=O)C(Cc1ccccc1)NC(=O)c1ccccc1 (stereo not given) | 31.8% (active)
O=C(NCC(=O)N1CCN(c2ncc(C(F)(F)F)cc2Cl)CC1)c1ccc(Br)o1 | -11.5%
CN(C)S(=O)(=O)c1ccc(C(=O)NCCN=C2NS(=O)(=O)c3ccccc32)cc1 | -3.13%
CCC1(C(=O)c2ccccc2)C(c2cccc([N+](=O)[O-])c2)C1(C(=O)OC)C(=O)OC (stereo not given) | -5.15%
Cn1cncc1COC(=O)c1ccc(Cl)cc1 | 9.06%
O=C(CSc1nnc2ccc(-c3ccncc3)nn12)N1CCCCC1 | -8.71%
CCOC(=O)C1=CC[C@@H](c2ccncc2)N(S(=O)(=O)c2ccc(C)cc2)C1 | 25.1% (active)
CCCCCCCCn1c2c(c(=N)c3c1CCC3)CCCC2 | 32.5% (active)
Oc1cc2c(cc1O)CN(C(=S)NCCc1ccc(Cl)cc1)CCC2 | 1.38%
NC(=O)c1ccc(NC(=O)COC(=O)C(Cc2ccccc2)NC(=O)c2ccccc2)cc1 (stereo not given) | 18.1%
Cc1ccc(N2C(=O)CC(Sc3ncn[nH]3)C2=O)cc1 (stereo not given) | -12.5%
COc1ccc(OCc2cc(C(=O)N3CCCC3)no2)c2ccccc12 | -10.3%
COc1ccc(COCCN2CCN(S(=O)(=O)c3ccccc3)CCC2=O)cc1 | -8.23%
O=C(Nc1ccc(Cl)cc1)OCc1cc(-c2ccccc2)on1 | 7.62%
O=C(NCc1ccccc1)C1c2ccccc2OCC(=O)N1C1CC1 (stereo not given) | 0.77%
Cc1cc(C)cc(C(=O)N(CCc2ccccc2)C2=CC3CCC(C2)N3C)c1 (stereo not given) | -5.45%
